Measured values from PubChem BioAssay (NCATS).
Values joined by “and” are separate entries in the source; they are usually repeats but may differ in a detail not shown here. Identical values can stand only once. Results filed as inconclusive are left out. Entries that show only a call come without a potency. Active and inactive are the calls of the source. The call rests on the fitted dose curve; in most records, active means well fitted curve in the direction sought with a large enough effect; inconclusive means small, poorly fitted or top-dose-only effect, or another doubt; inactive means no such curve, though single readings can be large; an effect the other way counts as inactive or inconclusive.

What was measured:
[1] = molecular target: Tyrosine-protein kinase Yes (Homo sapiens) (UniProt P07947); experiment: qHTS for small molecule inhibitors of Yes1 kinase: Primary Screen (AID 686947); further: nearly all actives have a fitted effect of over 60% in size; further: potency means the concentration at half of the fitted maximal effect
Chain of Tyrosine-protein kinase Yes (Homo sapiens) (P07947 whole entry, looked up): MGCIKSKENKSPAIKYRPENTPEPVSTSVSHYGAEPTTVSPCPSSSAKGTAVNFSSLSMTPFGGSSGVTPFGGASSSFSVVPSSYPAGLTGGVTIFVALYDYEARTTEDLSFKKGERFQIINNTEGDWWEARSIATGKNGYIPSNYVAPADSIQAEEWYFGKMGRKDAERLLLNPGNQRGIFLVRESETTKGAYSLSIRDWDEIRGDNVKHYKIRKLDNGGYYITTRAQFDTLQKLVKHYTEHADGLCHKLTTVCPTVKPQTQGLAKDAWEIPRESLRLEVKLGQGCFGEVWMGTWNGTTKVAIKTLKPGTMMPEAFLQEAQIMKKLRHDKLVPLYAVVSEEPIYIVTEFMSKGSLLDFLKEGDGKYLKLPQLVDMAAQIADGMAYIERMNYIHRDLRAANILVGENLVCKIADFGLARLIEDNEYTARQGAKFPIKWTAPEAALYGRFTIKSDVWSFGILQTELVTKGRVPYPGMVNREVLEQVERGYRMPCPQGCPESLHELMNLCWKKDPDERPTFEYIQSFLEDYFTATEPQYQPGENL
How it was run: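 ADP-Glo luminescence readout; final 4 nM Yes1, 0.1 mM ATP, 0.3 mg/mL poly(E4Y), Tris pH 7.5, MgCl2, DTT, Brij-35. 20 min compound preincubation, 60 min reaction at RT. Normalized to DMSO wells with and without enzyme.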

[2] = qHTS for small molecule inhibitors of Yes1 kinase: Counter Assay (AID 686950);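 further: no kinase present so only ADP-Glo detection of a fixed ADP amount is tested; luminescence from ADP-Glo reporting ADP in a fixed ATP and ADP mixture; series mostly up to about 77 µM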
How it was run: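 Luminescence read-out from ADP-Glo quantifies a fixed ADP amount (0.02 mM ADP with 0.08 mM ATP) after 60 min at room temperature; signal is normalized between DMSO wells with ATP/ADP and with 0.1 mM ATP alone.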

Row | Structure (SMILES) | Potency [1] | outcome [2]
1 | NC(=O)c1ccc2c(-c3ccnc(NCCCO)n3)c(-c3ccc(F)cc3)nn2c1 | 6.54 µM (active) | inactive
2 | COc1cccc(-n2ncc3c(NN=Cc4cccc(F)c4)ncnc32)c1 | 0.146 µM (active) | inactive
3 | CS(=O)(=O)CCNCc1ccc(-c2ccc3ncnc(Nc4ccc(OCc5cccc(C(F)(F)F)c5)cc4)c3c2)o1 | 6.54 µM (active) | inactive
4 | CN1CCC(C(=O)Nc2n[nH]c3nc(-c4ccc(O)cc4)c(Br)cc23)CC1 | 36.8 µM (active) and 23.2 µM (active) | inactive
5 | COc1ccccc1Nc1ncc(-c2ccccc2)o1 | 9.23 µM (active) | inactive
6 | O=C1NC(=O)C(c2ccccc2Cl)=C1Nc1cccc(O)c1 | 8.23 µM (active) | inactive
7 | CCS(=O)(=O)c1ccc(OC)c(Nc2nccc(N(C)c3ccc4c(C)[nH]nc4c3)n2)c1 | 0.0519 µM (active) | inactive
8 | COc1ccc(-c2ccc3c(NC(=O)C4CC4)n[nH]c3n2)cc1 | 6.54 µM (active) | inactive
9 | CS(=O)(=O)Nc1ccc(-c2ccc3c(NC(=O)C4CC4)n[nH]c3c2)cc1 | 20.7 µM (active) | inactive
10 | NC(=O)c1cccc(Nc2nccc(Nc3cccc(F)c3)n2)c1 | 1.16 µM (active) | inactive
11 | CCOc1ccc2c(-c3ccnc(Nc4cccc(C(F)(F)F)c4)n3)cnn2n1 | inactive | inactive
12 | CCCN(CCS(C)(=O)=O)Cc1ccc(-c2ccc3ncnc(Nc4ccc(OCc5cccc(F)c5)c(Cl)c4)c3c2)o1 | 6.54 µM (active) | inactive
13 | CCS(=O)(=O)c1ccc(OC)c(Nc2ncc(-c3cccc(-c4ccccc4F)c3)o2)c1 | 0.463 µM (active) | inactive
14 | Fc1ccc(Nc2nccc(-c3c(-c4ccc(C(F)(F)F)cc4)nn4ncccc34)n2)cc1F | inactive | inactive
15 | NC(=O)c1sc(-n2cnc3cc(C(F)(F)F)ccc32)cc1OCc1ccccc1Br | inactive | inactive
16 | CC(Oc1cc(-n2cnc3ccc(OCC4CCN(C)CC4)cc32)sc1C(N)=O)c1ccccc1C(F)(F)F (centres undefined) | 1.46 µM (active) | inactive
17 | NC(=O)Cc1ccccc1Oc1nccc(-c2c(-c3ccc(F)cc3)ncn2C2CCNCC2)n1 | 36.8 µM (active) | inactive
18 | CN1CCC(n2cnc(-c3ccc(F)cc3)c2-c2ccnc(N)n2)CC1 | 18.4 µM (active) | inactive
19 | COc1cc2c(cc1Nc1nc(Nc3ccsc3C(N)=O)c3cc[nH]c3n1)N(C(=O)CN(C)C)CCC2 | inactive | inactive
20 | O=C(OC1CNC(C#Cc2cc3ncnc(Nc4ccc5c(cnn5Cc5ccccc5)c4)c3s2)C1)N1CCOCC1 (centres undefined) | 1.04 µM (active) | inactive
21 | Cc1ccc(C(=O)NC2CC2)cc1-c1ccc2[nH]ncc2c1 | inactive | inactive
22 | CCn1c(-c2nonc2N)nc2ccc(F)cc21 | inactive | inactive
23 | NS(=O)(=O)c1ccc(N=Cc2c(O)[nH]c3ccc4ncsc4c23)cc1 | 823 nM (active) and 923 nM (active) | inactive
24 | Cc1nnc(-c2cccc(-c3ccc(C(=O)NCC4CC4)cc3)c2)o1 | inactive | inactive
25 | Cc1cc(O)cc(C)c1C=Cc1cncc(C(=O)N(C)C)c1 | 23.2 µM (active) | inactive
26 | FC(F)(F)c1ccc(-c2nn3ncccc3c2-c2ccnc(Nc3ccc4c(c3)OCCO4)n2)cc1 | 2.6 µM (active) | inactive
27 | NCc1ccc(-c2nc(-c3ccc(Cl)c(O)c3)c(-c3ccncc3)[nH]2)cc1 | 0.328 µM (active) | inactive
